From PubChem BioAssay (NCI) come the findings set out here.

This is part of a sample that, as a whole, favours compounds with a hit. Of some 83,000 tested, about 20% had one in any assay.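 96-well plates, one dose, 48 hours. Percent growth reported; active if below 10.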 Values without a mark were called inactive. Active and inactive are the calls of the source.

The experiment relates to NCI-H460 lung. Put plainly: NCI-60 one-dose screen, 48 h (100 = growth as untreated, 0 = no growth, -100 = all killed). To be noted: 10 µM unless noted. The protocol: Growth inhibition of the NCI-H460 human Non-Small Cell Lung tumor cell line is measured as a screen for anti-cancer activity. Cells are grown in 96 well plates and exposed to the test compound for 48 hours. Compounds are tested at a single concentration, which is 10^-5 M for most compounds. The reported endpoint is percent growth (GI% or GIPRCNT), where numbers from 0 - 100% represent growth inhibition, and numbers from -100% - 0 represent cell death. For example, a value of 40 represents 60% growth inhibition. A value of 0 means no net growth occurred over the course of the experiment. A value of -40 indicates 40% of cells at the beginning of the experiment died by the end of the experiment. A value of -100 means all cells are dead at the end of the experiment.
NCI-60 Human Tumor Cell Lines Screen was performed using the standard one-dose NCI protocol, which is described in more detail at https://dtp.cancer.gov/discovery_development/nci-60/default.htm.
Compounds with GIPRCNT values below 10 were considered active. Activity score was based on GIPRCNT using the following formula: […]
Score is 0 for GIPRCNT values of 100 or above, 50 for GIPRCNT values of 0, and 100 for GIPRCNT values of -100.
For the compound `N#Cc1c(NC(=O)c2ccco2)[n+]([O-])c2cc(Cl)c(Cl)cc2[n+]1[O-]`, the growth is 109%.
As for `C(=C1c2ccccc2-c2ccccc21)c1ccccn1`, the figure is 83.8%.
In the case of `C/C(=C\CCc1ccoc1)CC/C=C(\C)CCCC1COC(=O)C1` (stereo not given) it was 98.8%; in that of `COc1ccc(N2CCN(CC(=O)N3CCN(c4nnc(-c5ccccc5)c(-c5ccccc5)n4)CC3)CC2)cc1`, 42.5%; in that of `COc1ccc2c(c1)[n+](=O)c(C(=O)/C=C/c1cc(OC)c(OC)c(OC)c1)c(C)n2[O-]`, 44.7%.
As to `C[C@]12CCC(=O)C=C1CCC1C2[C@@H](O)C[C@@]2(C)C1CC[C@]2(O)C(=O)COC(=O)CCC(=O)O` (stereo not given in full), the growth is 102%.
Consider `C[C@@H]1CN(c2nc3c(cc2F)c(=O)c(C(=O)O)cn3C(C)(C)C)C[C@H](C)N1`, for which the growth is 107%.
For `Cc1[nH]c(=O)[nH]c(=O)c1CCSSCCc1c(C)[nH]c(=O)[nH]c1=O`, the growth is 108%.
As to `CC[C@@H](c1ccc(O)c(O)c1)[C@@H](CC)c1ccc(O)c(O)c1`, the growth was 111%.
As for `COc1cccc(/C=C2\Cc3ccccc3C2=O)c1`, the figure is 105%; as for `O=C1Nc2ccc(Cl)cc2[C@@](C#CC2CC2)(C(F)(F)F)O1`, 102%.
With `Nc1nc(Nc2ccccc2SSc2ccccc2Nc2nc(N)nc(C(Cl)(Cl)Cl)n2)nc(C(Cl)(Cl)Cl)n1`, the growth is 69.6%.
Take `O=c1oc2c(cc1-c1ccc([N+](=O)[O-])cc1)C(O)Oc1ccccc1-2` (stereo not given): the growth is 97.2%.
Consider `Cn1c(=O)c2[nH]c(=S)n(Cc3ccccc3)c2n(C)c1=O`, for which the growth was 110%.
In the case of `COc1ccc(C2CC(c3ccc(Nc4ccnc5cc(Cl)ccc45)cc3)=NN2C(C)=O)cc1` (stereo not given) it was 85.4%.
On to `COc1ccc(CNC(=O)c2c(C)n([O-])c3ccc(OC)cc3[n+]2=O)cc1`, for which the growth was 118%.
On to `O=C(O)CNC(=O)C1(N2C(=O)c3ccccc3C2=O)CCCC1`, for which the growth is 113%.
As for `CCSc1nc(Nc2ccc(S(=O)(=O)Nc3ccon3)cc2)c(C#N)c(-c2cccc(Br)c2)n1`, the figure is 106%; as for `COc1cc(/C=C2\SC(N3CCCCC3)=NC2=O)ccc1OCCCCCCOc1ccc(/C=C2\SC(N3CCCCC3)=NC2=O)cc1OC`, -45.4% (active); as for `CCCCOP(=O)(OCCCC)C(C(=O)OCC)C(CC(=O)OCC)C(=O)OCC` (stereo not given), 109%.
On to `O=C(/C=C(\Nc1ccccc1)c1ccccc1)c1cn(-c2ccc([N+](=O)[O-])cc2)nn1`, for which the growth was 91%.
Take `CC(=O)/C(=C/c1ccc(Cl)cc1)C(=O)c1ccccc1`: the growth was 99.7%.
`CC(=O)OC1Oc2cc(C)c(C)cc2-c2oc(=O)c(-c3ccccc3)cc21` (stereo not given): the growth is 4.89% (active).
Turning to `COP(=O)(OC)C(c1ccc(O)cc1)(c1ccc(O)cc1)c1ccc(O)cc1`, the growth was 113%.
For the compound `CN(C)CCCNc1nn2c(=O)c3ccccc3nc2c2ccccc12`, the growth is 19.9%.
As for `N#Cc1c(-c2ccccc2)cc(-c2ccccc2)n(CCCC(=O)O)c1=O`, the figure is 103%; as for `C#C[C@]1(O)CCC2C3CCc4cc(O)ccc4C3CC[C@@]21C` (stereo not given in full), 17.5%; as for `COc1ccc(C(=O)/C=C/c2cccc(Nc3ccnc4cc(Cl)ccc34)c2)cc1`, 31.6%.
As for `CC(=O)c1ccc(NS(=O)(=O)c2ccc([N+](=O)[O-])cc2)cc1`, the growth is 114%.
On to `CN(C)CCCN=c1cc2c(=O)n(CCCN(C)C)c(=O)c3c(NCCCN(C)C)cc4c(O)n(CCCN(C)C)c(=O)c1c4c3-2`, for which the growth is -43.5% (active).
As for `[N-]=[N+]=NCc1cccc(/C(O)=C/C(=O)C(=O)O)c1`, the figure is 104%; as for `N#CSCC1CC(O)(c2ccccc2)C(c2ccccc2)C(c2ccc(Cl)cc2)O1` (stereo not given), -68.7% (active).
As for `CCCCc1n(Cc2ccc3ccccc3c2)cc[n+]1Cc1ccc2ccccc2c1`, the growth is -13.1% (active).
Consider `O=c1ccn(C2CC=C(CO)O2)c(=O)[nH]1` (stereo not given), for which the growth was 124%.
Consider `Cn1c(N2N=C(c3ccc(Cl)cc3)CC2c2ccccc2)nc(-c2ccccc2)c(C#N)c1=O` (stereo not given), for which the growth was 58.7%.
For the compound `COc1ccc(-c2nc3sc4c(c3c(=O)[nH]2)CCCCCC4)cc1`, the growth was 33.2%.
As for `CC(=O)O[C@H]1CC[C@@]2(C)C(=CC[C@@H]3[C@@H]2CC[C@]2(C)C(c4cccnc4)=CC[C@@H]32)C1`, the figure is 68.2%; as for `COC(=O)c1cc2c(/C=C3/NC(=S)NC3=O)coc2n1C`, 115%.
As for `O=C(COc1cccc(/C=C2\Oc3ccc4ccccc4c3C2=O)c1)c1ccc(Cl)cc1`, the figure is 114%.
Consider `CCCCCc1c(C)[nH]c(/C=C2\N=C(c3ccc[nH]3)C=C2Oc2ccccc2)c1C`, for which the growth is -38.6% [100 µM] (active).
